AGP1 TOR yeast: alters AGP1-GFP fluorescence in TOR pathway yeast screen; S. cerevisiae AGP1-GFP multiplex flow cytometry, 3 h; GFP as percent of DMSO wells; GFP response vs DMSO, % at 10 µM; 320,000 compounds, 0.02% hits; AID 2066;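 active means GFP response relative to DMSO above a set limit, near screen average plus 3 SD, cut at about 150% in these data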;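 further: median GFP channel fluorescence of the gated AGP1 strain per well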
CIT2 TOR yeast: alters CIT2-GFP fluorescence in TOR pathway yeast screen; AID 2029; S. cerevisiae CIT2-GFP strain, flow cytometry, 3 h; 100 means same as DMSO wells; 320,000 compounds, 0.065% hits; GFP response vs DMSO, % at 10 µM;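 active means GFP response relative to DMSO above a set limit, near the screen mean plus 3 SD, cut at about 150% in these data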;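 further: ratio of well median GFP fluorescence to mean of DMSO wells on the plate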
RPL19A TOR yeast: alters RPL19A-GFP fluorescence in TOR pathway yeast screen | S. cerevisiae RPL19A-GFP strain, flow cytometry, 3 h; stronger effect = lower value | percent response vs DMSO, % at 10 µM | 330,000 compounds, 0.3% hits | AID 2025;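 active means percent response vs DMSO below 50%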;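 further: median channel GFP fluorescence of the barcoded RPL19A-GFP strain; lower means less RPL19A-GFP as with rapamycin TOR inhibition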
MEP2-GFP yeast: modulators of TOR pathway MEP2-GFP in S. cerevisiae | S. cerevisiae MEP2-GFP strain, flow cytometry GFP, 3 h; 100% = DMSO control level | GFP response vs DMSO, % at 10 µM | 330,000 compounds, 0.51% hits;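 active means GFP response versus DMSO above a set limit, roughly screen mean plus 3 SD, cut at about 180% in these data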;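 further: median GFP fluorescence of the barcode-gated MEP2-GFP cells per well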
LAP4 TOR yeast: modulators of TOR pathway LAP4-GFP in S. cerevisiae | S. cerevisiae LAP4-GFP multiplex, flow cytometry GFP, 3 h; median GFP as percent of DMSO wells | GFP response vs DMSO, % at 10 µM | 320,000 compounds, 0.34% hits | AID 2023;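 active means GFP response vs DMSO above a set limit, about the screen mean plus 3 SD, cut at about 150% in these data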
LAP4 cherry2: yeast LAP4-GFP modulation, second cherry pick; 590 compounds, 20% hits; S. cerevisiae LAP4-GFP strain, flow cytometry GFP, 3 h; AID 2621; shares compounds with LAP4 TOR yeast; GFP response vs DMSO, % at 10 µM;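 active means GFP signal as percent of the solvent control above about 150%, meaning raised reporter expression, limit read from the data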
MEP2 cherry2: reconfirmed MEP2-GFP TOR pathway modulator in yeast. shares compounds with LAP4 TOR yeast. S. cerevisiae MEP2-GFP strain, flow cytometry GFP, 3 h. GFP response vs DMSO, % at 10 µM. 590 compounds, 10% hits;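 active means GFP signal above 150% of the solvent control wells, that is a rise of more than half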;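 further: median channel GFP fluorescence of all gated yeast cells per well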
RPL19A GFP CP2: yeast RPL19A-GFP TOR reporter modulation, second cherry pick. shares compounds with LAP4 TOR yeast. S. cerevisiae RPL19A-GFP strain, flow cytometry GFP, 3 h; stronger effect = lower value; 100% means same as DMSO wells. GFP response vs DMSO, % at 10 µM. 590 compounds, 3% hits. AID 2623;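 active means under 65% GFP response relative to DMSO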;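 further: median GFP channel fluorescence per well over the all cells gate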
CIT2 GFP CP2: second confirmation of modulators of TOR reporter CIT2-GFP in yeast; GFP response vs DMSO, % at 10 µM; shares compounds with LAP4 TOR yeast; AID 2624; 590 compounds, 8% hits; S. cerevisiae CIT2-GFP strain, flow cytometry GFP, 3 h; DMSO control wells read 100%;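 active means GFP response vs DMSO above about 150%, limit read from the data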;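 further: median green fluorescence per well over all gated yeast cells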
AGP1-GFP pick2: reconfirmed modulator of AGP1-GFP TOR reporter in yeast; shares compounds with LAP4 TOR yeast; S. cerevisiae AGP1-GFP strain, flow cytometry GFP, 3 h; percent response vs DMSO, % at 10 µM; 590 tested, under 10 active; AID 2643;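 active means over 150 percent of DMSO response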;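 further: median GFP channel fluorescence over all cells without mother daughter split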
s288c autofluor: counter-screen for compound autofluorescence in yeast s288c cells | shares compounds with LAP4 TOR yeast | S. cerevisiae s288c, 520 nm autofluorescence, flow cytometry, 3 h; stronger effect = higher value; zero means same as solvent-only cells | fluorescence change (kMESF span) at 33 µM | 610 tested, under 10 active | AID 2757;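 active means fluorescence span over the dose series, or activity score, above about 33, limit read from the data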
A number is an active result; n = inactive; x = no result shown; + = active, no number. Only some compounds are listed: those with a hit (about 0.92% of all), similar ones and a draw of the others.

SMILES	AGP1 TOR yeast	CIT2 TOR yeast	RPL19A TOR yeast	MEP2-GFP yeast	LAP4 TOR yeast	LAP4 cherry2	MEP2 cherry2	RPL19A GFP CP2	CIT2 GFP CP2	AGP1-GFP pick2	s288c autofluor
CCOC(=O)/C(C#N)=N\Nc1cc(Cl)ccc1OC	n	n	n	n	n	x	x	x	x	x	x
O=C(CSc1n[nH]c(-c2cccnc2)n1)Nc1ccccc1C(F)(F)F	n	n	n	n	n	x	x	x	x	x	x
CCOC(=O)C(C(=O)OCC)C(C(=O)OCC)N1CCOCC1 (stereo unspecified)	n	n	n	n	180.1	x	x	x	x	x	n
NNC(=O)c1ccc(COc2ccc3c(c2)CCC3)cc1	n	n	n	n	n	x	x	x	x	x	x
O=C1c2cccc3c([N+](=O)[O-])ccc(c23)C(=O)N1c1ccccn1	n	191	n	301	193	193	324	n	196	n	n
Cc1ccc(C(=O)Sc2cccccc2=O)cc1	n	n	n	n	244	x	x	x	x	x	n
C=C1CCN(Cc2ccccc2)S(=O)(=O)c2ccccc21	n	n	n	n	163	n	n	n	n	n	x
Cc1ccc(NN2C(=O)C=CC2=O)cc1	n	n	n	n	n	x	x	x	x	x	x
Cc1cc(C)c(S(=O)(=O)N2CCC(C(=O)NCc3ccc(Cl)cc3Cl)CC2)c(C)c1	n	n	n	n	151	152	n	n	n	n	n
O=C1N(c2ccccc2C(F)(F)F)O[C@@]1(c1ccccc1)C1CCCC1	n	n	n	n	n	n	n	n	n	n	n
Cc1sc(-c2cccnc2)nc1OC(=O)C1CC1	n	n	n	n	n	x	x	x	x	x	x
C=CCn1c(SCC(=O)NC(=O)Cc2ccccc2)nnc1-c1ccccc1F	n	n	n	n	n	x	x	x	x	x	x
COc1ccc(NC(=O)Nc2ccc(F)cc2F)c(C)c1	n	n	n	n	n	x	x	x	x	x	x
O=C1NC(=Nc2ccccc2)SC1(CO)CO	n	n	n	n	n	x	x	x	x	x	x
CN1C(=O)/C(=N\OC(=O)c2cccc3ccccc23)c2ccccc21	n	n	n	n	207	x	x	x	x	x	n
Cc1ccc2[nH]cc(C(=O)CN3CCN(c4ccccn4)CC3)c2c1	n	n	n	n	n	n	n	n	n	n	x
Cn1c(SCC(=O)NC2CC2)nnc1-c1ccccc1	n	n	n	n	n	x	x	x	x	x	x
CC(=O)OC[C@]12CC[C@H]3[C@@](C)(CC[C@H]4C(C)(C)CCC[C@]34C)[C@@H]1C[C@H](C1=CC(=O)O[C@@H]1OC(C)=O)O2	n	n	n	n	155	210	173	n	172	n	n
O=S(=O)(O)c1cc(O)c2c(O)c(N=Nc3cc(Cl)ccc3O)c(S(=O)(=O)O)cc2c1	n	n	n	n	n	x	x	x	x	x	x
Cc1ccc(Cn2c(=N)c(C(=O)NCC3CCCO3)cc3c(=O)n4cccc(C)c4nc32)cc1 (stereo unspecified)	n	n	n	n	n	x	x	x	x	x	x
Cc1nc2ccc(NC(=O)c3oc4ccc(F)cc4c3C)cc2s1	266	+	n	+	884	n	n	n	n	n	n

Screening data (PubChem BioAssay)
